Measured values taken from PubChem BioAssay (NCI).
This is part of a sample that, as a whole, favours compounds with a hit. Of some 83,000 tested, about 20% had one in any assay.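 Interpretation: 100, growth as untreated; towards 0, rising growth inhibition; 0, no net growth; 0 to -100, cell death. Compounds scoring below 10 were considered active.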 Calls of active or inactive are those of the source.

Experiments:
Experiment in all cases: NCI-60 one-dose screen, 48 h (100 = growth as untreated, 0 = no growth, -100 = all killed)
Conditions in all cases: 10 µM unless noted
RPMI-8226 leukemia = tested on: RPMI-8226 leukemia
OVCAR-8 ovarian = tested on: OVCAR-8 ovarian
OVCAR-5 ovarian = tested on: OVCAR-5 ovarian
OVCAR-4 ovarian = tested on: OVCAR-4 ovarian
SK-OV-3 ovarian = tested on: SK-OV-3 ovarian
IGROV1 ovarian = tested on: IGROV1 ovarian
OVCAR-3 ovarian = tested on: OVCAR-3 ovarian
HS 578T breast = tested on: HS 578T breast
NCI/ADR-RES ovarian = tested on: NCI/ADR-RES ovarian
T-47D breast = tested on: T-47D breast
BT-549 breast = tested on: BT-549 breast
MDA-MB-435 melanoma = tested on: MDA-MB-435 melanoma
SW-620 colon = tested on: SW-620 colon
MCF7 breast = tested on: MCF7 breast
HCT-116 colon = tested on: HCT-116 colon
HCC-2998 colon = tested on: HCC-2998 colon
KM12 colon = tested on: KM12 colon

Measured: growth

Cc1[nH]n(-c2ccccc2)c2nc3nncc3c(-c3ccc(Cl)cc3)c12
inactive: RPMI-8226 leukemia 80.6% | OVCAR-8 ovarian 89.8% | OVCAR-5 ovarian 99.1% | OVCAR-4 ovarian 107% | SK-OV-3 ovarian 105% | IGROV1 ovarian 124% | OVCAR-3 ovarian 121% | HS 578T breast 110% | NCI/ADR-RES ovarian 93.6% | T-47D breast 93.6% | BT-549 breast 111% | MDA-MB-435 melanoma 98.1% | SW-620 colon 93.3% | MCF7 breast 93.9% | HCT-116 colon 93.9% | HCC-2998 colon 109% | KM12 colon 97%

Nc1nc(-c2ccc(F)cc2)cc(-c2cnn(-c3ccccc3)n2)n1
inactive: RPMI-8226 leukemia 105% | OVCAR-8 ovarian 100% | OVCAR-5 ovarian 110% | OVCAR-4 ovarian 111% | SK-OV-3 ovarian 102% | IGROV1 ovarian 83.8% | OVCAR-3 ovarian 105% | HS 578T breast 106% | NCI/ADR-RES ovarian 106% | T-47D breast 87.1% | BT-549 breast 119% | MDA-MB-435 melanoma 106% | SW-620 colon 99.3% | MCF7 breast 79.9% | HCT-116 colon 106% | HCC-2998 colon 111% | KM12 colon 100%

CNCc1cccc2c1OCCOCCOCCN(C)S(=O)(=O)c1ccc(cc1)-c1cnc(N)c(n1)C(=O)N2
inactive: RPMI-8226 leukemia 44.6% | OVCAR-8 ovarian 52.9% | OVCAR-5 ovarian 160% | OVCAR-4 ovarian 72.8% | SK-OV-3 ovarian 19.4% | IGROV1 ovarian 42.5% | OVCAR-3 ovarian 42.8% | HS 578T breast 56.9% | NCI/ADR-RES ovarian 80.1% | T-47D breast 47% | BT-549 breast 55.6% | MDA-MB-435 melanoma 46.2% | SW-620 colon 37.8% | MCF7 breast 42.2% | HCT-116 colon 15.4% | HCC-2998 colon 75.5% | KM12 colon 43.6%

CN1CCN(c2ccc3nc(-c4ccc5nc(-c6ccc(OCCC(C)(C)C)cc6)[nH]c5c4)[nH]c3c2)CC1
inactive: OVCAR-4 ovarian 81.2% | SK-OV-3 ovarian 88.8% | IGROV1 ovarian 77.7% | HS 578T breast 52.1% | NCI/ADR-RES ovarian 88% | T-47D breast 73.4% | BT-549 breast 72.4%
active: RPMI-8226 leukemia -50.1% | OVCAR-8 ovarian -48.9% | OVCAR-5 ovarian -2.35% | OVCAR-3 ovarian -83.6% | MDA-MB-435 melanoma -37.8% | SW-620 colon -82.6% | MCF7 breast -61.3% | HCT-116 colon -95% | HCC-2998 colon -64.6% | KM12 colon -60.6%

COc1ccc(-c2cc(NC(=O)Nc3ccc(O)cc3)no2)cc1
inactive: RPMI-8226 leukemia 82.1% | OVCAR-8 ovarian 90.1% | OVCAR-5 ovarian 82.9% | OVCAR-4 ovarian 76.7% | SK-OV-3 ovarian 111% | IGROV1 ovarian 68.2% | OVCAR-3 ovarian 87.4% | HS 578T breast 89.3% | NCI/ADR-RES ovarian 67.8% | T-47D breast 70.5% | BT-549 breast 64.5% | MDA-MB-435 melanoma 67.6% | SW-620 colon 76.3% | MCF7 breast 70.2% | HCT-116 colon 90% | HCC-2998 colon 82.7% | KM12 colon 20.8%

CN1CCN(Cc2ccc(NC(=O)c3[nH]ncc3Nc3ncnc4sccc34)cc2)CC1
active: RPMI-8226 leukemia -4.38% | OVCAR-3 ovarian 3.42% | HS 578T breast -2.25% | BT-549 breast -5.78% | SW-620 colon 6.8% | MCF7 breast 9.47% | HCT-116 colon 6.91% | HCC-2998 colon -1.02% | KM12 colon 5.21%
inactive: OVCAR-8 ovarian 12% | OVCAR-5 ovarian 21.2% | OVCAR-4 ovarian 10.2% | SK-OV-3 ovarian 31.4% | IGROV1 ovarian 23.6% | NCI/ADR-RES ovarian 16.4% | T-47D breast 27.7% | MDA-MB-435 melanoma 25.8%

COC(=O)[C@H](C(C)C)n1c(=O)c2cc(OC)c(OC)cc2c2cnc3[nH]ccc3c21
active: IGROV1 ovarian 3.08%
inactive: RPMI-8226 leukemia 55% | OVCAR-8 ovarian 65.1% | OVCAR-5 ovarian 39.9% | OVCAR-4 ovarian 85% | SK-OV-3 ovarian 26.5% | OVCAR-3 ovarian 48.8% | HS 578T breast 12.6% | NCI/ADR-RES ovarian 56.4% | T-47D breast 14.8% | BT-549 breast 21.2% | MDA-MB-435 melanoma 75.1% | SW-620 colon 61.8% | MCF7 breast 26.2% | HCT-116 colon 41.4% | HCC-2998 colon 62% | KM12 colon 18.4%

COc1ccc(-c2nc(Nc3cc(C)[nH]n3)c3ccccc3n2)cc1
inactive: RPMI-8226 leukemia 50.7% | OVCAR-8 ovarian 83.8% | OVCAR-5 ovarian 59.8% | OVCAR-4 ovarian 60.1% | SK-OV-3 ovarian 53.1% | OVCAR-3 ovarian 52.2% | NCI/ADR-RES ovarian 74.3% | T-47D breast 28.6% | BT-549 breast 51.7% | MDA-MB-435 melanoma 26.6% | SW-620 colon 35.4% | MCF7 breast 22.1% | HCT-116 colon 29.5% | HCC-2998 colon 74.2% | KM12 colon 18.3%
active: IGROV1 ovarian 1.47% | HS 578T breast 2.72%

O=c1c2cccc3c(Nc4ccccn4)ccc(c32)c2nc3ccccc3n12
inactive: RPMI-8226 leukemia 49% | OVCAR-8 ovarian 75.4% | OVCAR-5 ovarian 83.3% | OVCAR-4 ovarian 69.1% | SK-OV-3 ovarian 89.1% | IGROV1 ovarian 56.6% | OVCAR-3 ovarian 70% | HS 578T breast 111% | NCI/ADR-RES ovarian 74.6% | T-47D breast 46.6% | BT-549 breast 87.4% | MDA-MB-435 melanoma 99.4% | SW-620 colon 77.1% | MCF7 breast 28.7% | HCT-116 colon 65% | HCC-2998 colon 68.5% | KM12 colon 74.8%

CC1CN(Cc2ccco2)C(=S)N(c2ccccc2)C1=O (stereo unspecified)
inactive: RPMI-8226 leukemia 88.1% | OVCAR-8 ovarian 104% | OVCAR-5 ovarian 105% | OVCAR-4 ovarian 97% | SK-OV-3 ovarian 105% | IGROV1 ovarian 106% | OVCAR-3 ovarian 106% | HS 578T breast 101% | NCI/ADR-RES ovarian 108% | T-47D breast 83.1% | BT-549 breast 94.6% | MDA-MB-435 melanoma 100% | SW-620 colon 102% | MCF7 breast 102% | HCT-116 colon 88.9% | HCC-2998 colon 113% | KM12 colon 99.9%

Cc1cc(-c2nc3ccccc3s2)ccc1NC(=O)COc1ccc(Cl)cc1
inactive: RPMI-8226 leukemia 72.1% | OVCAR-8 ovarian 105% | OVCAR-5 ovarian 65.5% | OVCAR-4 ovarian 56.5% | SK-OV-3 ovarian 104% | IGROV1 ovarian 31.6% | OVCAR-3 ovarian 120% | HS 578T breast 117% | NCI/ADR-RES ovarian 93.3% | T-47D breast 18.9% | BT-549 breast 105% | MDA-MB-435 melanoma 113% | SW-620 colon 106% | MCF7 breast 17.5% | HCT-116 colon 76.7% | HCC-2998 colon 91.8% | KM12 colon 118%

O=S(=O)(Nc1ccc(F)c(Cl)c1)c1ccc(-c2cnc(C3CC3)o2)cc1
active: OVCAR-3 ovarian -8.13% | NCI/ADR-RES ovarian -17% | MDA-MB-435 melanoma 2.08%
inactive: RPMI-8226 leukemia 19.3% | OVCAR-8 ovarian 21.7% | OVCAR-5 ovarian 34.4% | OVCAR-4 ovarian 39.1% | SK-OV-3 ovarian 35.1% | IGROV1 ovarian 27.3% | HS 578T breast 11.3% | T-47D breast 27.4% | BT-549 breast 36.3% | SW-620 colon 17.3% | MCF7 breast 15.5% | HCT-116 colon 19.7% | HCC-2998 colon 32% | KM12 colon 30.8%

Cn1cc(-c2ccc(-c3cn(C)c4ncccc34)[nH]2)c2cccnc21
inactive: RPMI-8226 leukemia 31.9% | OVCAR-8 ovarian 23.3% | SK-OV-3 ovarian 106% | IGROV1 ovarian 73.8% | HS 578T breast 45.7% | NCI/ADR-RES ovarian 76% | MDA-MB-435 melanoma 86.6% | SW-620 colon 24% | MCF7 breast 75.2% | HCT-116 colon 67.3% | HCC-2998 colon 33.3% | KM12 colon 14.6%
active: OVCAR-5 ovarian -6.91% | OVCAR-4 ovarian -44.4% | OVCAR-3 ovarian -36.9% | T-47D breast -29.1% | BT-549 breast -12%

CN1C2CCC1/C(=C\c1ccc(Cl)cc1)C1=C2[C@@H](c2ccc(Cl)cc2)C(C#N)=C(N)O1 (stereo partly specified)
inactive: RPMI-8226 leukemia 62.6% | OVCAR-8 ovarian 93.3% | OVCAR-5 ovarian 84.5% | OVCAR-4 ovarian 75.6% | SK-OV-3 ovarian 94.8% | IGROV1 ovarian 79.1% | OVCAR-3 ovarian 92.5% | HS 578T breast 95.1% | NCI/ADR-RES ovarian 95.8% | T-47D breast 81.7% | BT-549 breast 97.5% | MDA-MB-435 melanoma 91.5% | SW-620 colon 94.3% | MCF7 breast 66% | HCT-116 colon 63.7% | HCC-2998 colon 104% | KM12 colon 95%

O=C(O)c1ccc(=O)[nH]n1
inactive: RPMI-8226 leukemia 107% | OVCAR-8 ovarian 103% | OVCAR-5 ovarian 104% | OVCAR-4 ovarian 113% | SK-OV-3 ovarian 106% | IGROV1 ovarian 137% | OVCAR-3 ovarian 115% | HS 578T breast 111% | NCI/ADR-RES ovarian 109% | T-47D breast 105% | BT-549 breast 106% | MDA-MB-435 melanoma 112% | SW-620 colon 102% | MCF7 breast 97.2% | HCT-116 colon 106% | KM12 colon 123%

CN1Cc2c(cc(CN3CCCCC3)n2C)C(c2ccc(Br)cc2)C1 (stereo unspecified)
inactive: RPMI-8226 leukemia 81.4% | OVCAR-8 ovarian 96.9% | OVCAR-5 ovarian 96.1% | OVCAR-4 ovarian 86.6% | SK-OV-3 ovarian 93.7% | IGROV1 ovarian 96.3% | OVCAR-3 ovarian 95.4% | HS 578T breast 76.3% | NCI/ADR-RES ovarian 88.1% | BT-549 breast 83.1% | MDA-MB-435 melanoma 65.5% | SW-620 colon 90.8% | MCF7 breast 71.8% | HCT-116 colon 61.8% | HCC-2998 colon 84.2% | KM12 colon 94.5%

C/C(Cc1ccc(Cl)cc1)=C(\c1ccc(OCCN2CCCCCC2)cc1)c1ccc(OC(=O)C2CCCCC2)cc1
inactive: RPMI-8226 leukemia 37.2% | OVCAR-8 ovarian 66.2% | OVCAR-5 ovarian 73.4% | OVCAR-4 ovarian 80.6% | SK-OV-3 ovarian 88.1% | IGROV1 ovarian 46.8% | OVCAR-3 ovarian 71.8% | HS 578T breast 56.3% | NCI/ADR-RES ovarian 70.4% | T-47D breast 49.1% | BT-549 breast 86.6% | SW-620 colon 56.9% | MCF7 breast 29.6% | HCT-116 colon 44% | HCC-2998 colon 10.4% | KM12 colon 53.1%
